Laboratory results taken from the supplement of paper PMC13380429.

System: Vero E6 infected with SARS-CoV-2
Assay: inhibition of SARS-CoV-2 cytopathic effect; higher = more antiviral protection, active = above 15
Details: 48 h

Measured: inhibition of SARS-CoV-2 cytopathic effect

CNCCC(Oc1ccc(C(F)(F)F)cc1)c1ccccc1 (stereo not given) [fluoxetine]
inactive: 1 nM -10.3% | 8.33 nM 0.27% | 100 nM -2.53% | 833.33 nM -3.36% | 10000 nM -9.56%

COc1c(N2C[C@@H]3CCCN[C@@H]3C2)c(F)cc2c(=O)c(C(=O)O)cn(C3CC3)c12 [moxifloxacin]
inactive: 1 nM 1.16% | 8.33 nM 0.31% | 100 nM 2.33% | 833.33 nM 0.76% | 10000 nM 1.03%

CCCCCCCC/C=C\CCCCCCCC(N)=O [oleamide]
inactive: 1 nM -2.29% | 8.33 nM -1.34% | 100 nM -3.82% | 833.33 nM 0.76% | 10000 nM 0.18%

Cc1ccc(/C=C2\CNC/C(=C\c3ccc(C)cc3)C2=O)cc1
inactive: 1 nM -3.15% | 8.33 nM -1.97% | 100 nM -0.54% | 833.33 nM -0.34% | 10000 nM 0.13%

CCCCC1=NC2(CCCC2)C(=O)N1Cc1ccc(-c2ccccc2-c2nnn[nH]2)cc1 [irbesartan]
inactive: 1 nM -1.49% | 8.33 nM -0.93% | 100 nM 0.89% | 833.33 nM 1.9% | 10000 nM 0.85%

O=C(Nc1ccncc1)C(=O)c1cn(Cc2ccc(Cl)cc2)c2ccccc12 [indibulin]
inactive: 1 nM 1.08% | 8.33 nM 1.94% | 100 nM 0.77% | 833.33 nM 0.68% | 10000 nM -6.21%

O=[N+]([O-])c1cn2c(n1)OC[C@@H](OCc1ccc(-c3ccc(OC(F)(F)F)cc3)nc1)C2
inactive: 1 nM 1.33% | 8.33 nM -0.87% | 100 nM -0.57% | 833.33 nM 4.38% | 10000 nM 0.34%

O=C(Nc1ccc(-c2ccncc2)cc1)N[C@H](CO)c1ccccc1
inactive: 1 nM -3.49% | 8.33 nM 2.37% | 100 nM -1.14% | 833.33 nM -0.94% | 10000 nM -7.89%

C=CCNc1nc(NCC=C)nc(N2CCN(C(c3ccc(F)cc3)c3ccc(F)cc3)CC2)n1 [almitrine]
inactive: 1 nM -6.44% | 8.33 nM -3.95% | 100 nM -7.43% | 833.33 nM -4.59% | 10000 nM -8.59%

c1ccc(CN2CCC3(CCc4ccccc43)CC2)cc1
inactive: 1 nM -1.07% | 8.33 nM -1.48% | 100 nM 0.06% | 833.33 nM 1.63% | 10000 nM 0.48%

Clc1cc(Cl)c(OCC#CI)cc1Cl [haloprogin]
inactive: 1 nM -0.57% | 8.33 nM -1.3% | 100 nM -0.9% | 833.33 nM 4.17%
active: 10000 nM 15.9%

O=C(O)[C@]1(Cc2cccc(Nc3nccs3)n2)CC[C@@H](Oc2cccc(Cl)c2F)CC1
inactive: 1 nM 0.11% | 8.33 nM -0.24% | 100 nM -0.82% | 833.33 nM -6.57% | 10000 nM -5.28%

Cc1ccc(Oc2ccccc2-c2csc(N=C3NCCCN3)n2)c(C)c1 [abafungin]
inactive: 1 nM 2.5% | 8.33 nM 1.5% | 100 nM 1.28% | 833.33 nM -1.03% | 10000 nM -6.36%

Nc1nc(=O)n([C@@H]2CS[C@H](CO)O2)cc1F [emtricitabine]
inactive: 1 nM -0.33% | 8.33 nM -2.03% | 100 nM 4.2% | 833.33 nM -0.69% | 10000 nM -0.34%

CCOc1ccc(/C=C2\NCCc3cc(OCC)c(OCC)cc32)cc1OCC [drotaverine]
inactive: 1 nM 1.53% | 8.33 nM 2.33% | 100 nM -0.04% | 833.33 nM 2.62% | 10000 nM 0.78%

O=C(C[S+]([O-])Cc1ccco1)NC/C=C\COc1cc(CN2CCCCC2)ccn1 (stereo not given) [lafutidine]
inactive: 1 nM -0.4% | 8.33 nM 5.21% | 100 nM 1.21% | 833.33 nM 5.01% | 10000 nM 3.05%

C=CC(N)CCC(=O)O (stereo not given) [vigabatrin]
inactive: 1 nM -9.39% | 8.33 nM -9.03% | 100 nM -9.5% | 833.33 nM -11% | 10000 nM -9.82%

Cc1cc(C(C)(C)C)cc(C)c1CC1=NCCN1 [xylometazoline]
inactive: 1 nM -7.36% | 8.33 nM -8.77% | 100 nM -5.88% | 833.33 nM -7.35% | 10000 nM -6.68%

Cc1cn([C@H]2C=C[C@@H](CO)O2)c(=O)[nH]c1=O [stavudine]
inactive: 1 nM -1.15% | 8.33 nM 2.97% | 100 nM 4% | 833.33 nM 2.52% | 10000 nM -1.21%

CC(C)n1c(/C=C/[C@@H](O)C[C@@H](O)CC(=O)O)c(-c2ccc(F)cc2)c2ccccc21 [fluvastatin]
inactive: 1 nM -0.24% | 8.33 nM -1.21% | 100 nM 1.75% | 833.33 nM -1.33% | 10000 nM 2.61%

COc1cc(OC)c(/C=C/S(=O)(=O)Cc2ccc(OC)c(OP(=O)(O)O)c2)c(OC)c1 [briciclib]
inactive: 1 nM 1.41% | 8.33 nM 1.56% | 100 nM -1.04% | 833.33 nM -0.82% | 10000 nM -1.99%

O=c1[nH]c2ccc(Cl)cc2c(N[C@@H]2CN3CCC2CC3)c1-c1nc2ccccc2[nH]1
inactive: 1 nM 0.01% | 8.33 nM 0.79% | 100 nM -0.9% | 833.33 nM -5.44% | 10000 nM -15.4%

NC(=O)CC[C@H](N)C(=O)O [L-glutamine]
inactive: 1 nM 0.7% | 8.33 nM 2.45% | 100 nM 0.59% | 833.33 nM 0.71% | 10000 nM -2.64%

CCc1cccc2c3c([nH]c12)C(CC)(CC(=O)O)OCC3 (stereo not given) [etodolac]
inactive: 1 nM -3.24% | 8.33 nM -2.14% | 100 nM -2.22% | 833.33 nM -1.67% | 10000 nM -0.69%

CNC(=O)[C@@H](NC(=O)[C@H](CC(C)C)[C@H](O)C(=O)NO)C(C)(C)C [marimastat]
inactive: 1 nM -4.07% | 8.33 nM 2.33% | 100 nM -5.18% | 833.33 nM -6.93% | 10000 nM -13.7%

Cc1sc2c(c1C)C(c1ccc(Cl)cc1)=N[C@@H](CC(N)=O)c1nnc(C)n1-2
inactive: 1 nM -0.7% | 8.33 nM -0.88% | 100 nM 0.16% | 833.33 nM -4.22% | 10000 nM -9.8%

COc1cc2ncnc(Sc3nnc(C)s3)c2cc1OC
inactive: 1 nM -1.42% | 8.33 nM 0.72% | 100 nM 3.01% | 833.33 nM 1.54%
active: 10000 nM 24.4%

N[C@@H](Cc1cc(-c2ccc(Cl)cc2Cl)cc(CP(=O)(O)O)c1O)C(=O)O
inactive: 1 nM 0.73% | 8.33 nM 2.24% | 100 nM 2.7% | 833.33 nM 2.63% | 10000 nM 2.27%

c1ccc(Cn2c(-c3ccc(OC[C@H](C4CCNCC4)n4c(-c5ccccc5)nc5ccccc54)cc3)nc3ccccc32)cc1 [deltarasin]
inactive: 1 nM -4.79% | 8.33 nM -0.65% | 100 nM -1.55% | 833.33 nM -1.93% | 10000 nM -33.6%

Nc1c2ccccc2nc2ccccc12 [9-aminoacridine]
inactive: 1 nM -6.32% | 8.33 nM 1.57% | 100 nM -3.73% | 833.33 nM 0.13% | 10000 nM -28.3%

CO[C@H]1/C=C/O[C@@]2(C)Oc3c(C)c(O)c4c(O)c(c(/C=N/N5CCN(C)CC5)c(O)c4c3C2=O)NC(=O)/C(C)=C\C=C\[C@H](C)[C@H](O)[C@@H](C)[C@@H](O)[C@@H](C)[C@H](OC(C)=O)[C@@H]1C [rifampin]
inactive: 1 nM -3.64% | 8.33 nM -3.69% | 100 nM -2.5% | 833.33 nM -3.32% | 10000 nM -1.54%

CO[C@@]1(NC(=O)Cc2cccs2)C(=O)N2C(C(=O)O)=C(COC(N)=O)CS[C@@H]21 [cefoxitin]
inactive: 1 nM -0.07% | 8.33 nM -1.13% | 100 nM -0.89% | 833.33 nM 0.12% | 10000 nM 1.09%

NS(=O)(=O)c1cc2c(cc1Cl)NC(C1CC3C=CC1C3)NS2(=O)=O (stereo not given) [cyclothiazide]
inactive: 1 nM 2.43% | 8.33 nM 0.31% | 100 nM 3.55% | 833.33 nM -0.08% | 10000 nM -1.44%

COc1cccc2cc(-c3nc([C@H]4CC[C@H](C(=O)O)CC4)n4ncnc(N)c34)[nH]c12
inactive: 1 nM 0.22% | 8.33 nM 2.25% | 100 nM 4.58% | 833.33 nM -0.9% | 10000 nM -2.61%

CN(C)c1cccc(-c2c3c(=O)n(-c4ccccc4Cl)[nH]c3cc(=O)n2C)c1
inactive: 1 nM -1.01% | 8.33 nM 2.2% | 100 nM 0.39% | 833.33 nM -1.67% | 10000 nM 9.86%

C#CCN1C(C)=C(C(=O)OC)C(c2cccc([N+](=O)[O-])c2)C(C(=O)OCC)=C1C (stereo not given)
inactive: 1 nM 0.91% | 8.33 nM 2.53% | 100 nM 0.36% | 833.33 nM 3.36% | 10000 nM 6.77%

COC(=O)Nc1nc2cc(C(=O)c3ccc(F)cc3)ccc2[nH]1 [flubendazole]
inactive: 1 nM -1.07% | 8.33 nM 0.53% | 100 nM 0.32% | 833.33 nM 0.07% | 10000 nM -2.34%

CCC(C/C=C/c1ccccc1)(c1ccccc1)N(C)CC1CC1 (stereo not given) [igmesine]
inactive: 1 nM -0.08% | 8.33 nM 0.01% | 100 nM -2.22% | 833.33 nM -1.63% | 10000 nM 6.93%

Cc1ccc(C(=O)Cn2c3c(sc2=N)CCCC3)cc1 [pifithrin-alpha]
inactive: 1 nM -1.05% | 8.33 nM -0.83% | 100 nM -1.23% | 833.33 nM -1.09% | 10000 nM -2.47%

O=C(O)Cc1cccnc1C(=O)O [homoquinolinic-acid]
inactive: 1 nM 3.71% | 8.33 nM -1.17% | 100 nM -11.5% | 833.33 nM 1.81% | 10000 nM 1.14%
